Screening data deposited in PubChem BioAssay by The Scripps Research Institute Molecular Screening Center.
MITF inh: inhibitors of human MITF; O75030; inhibition, % at 2.6 µM; AlphaScreen MITF homodimerization, bead proximity signal; actives 0.91% (n = 650,000); in the data active = inhibition above about 50%;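 also: 0% = vehicle wells with protein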
FBW7 act: activators of human E3 ligase FBW7. Q969H0. AlphaScreen FBW7–phospho-cyclin E peptide binding, activator screen. normalized activity (activation), % at 26.1 µM. actives 0.13% (n = 650,000). AID 1259310; in the data active = normalized activity above about 1.9%;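 also: purified mutant Fbw7 with reduced substrate affinity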
GPR151 ag: activates the human receptor GPR151. actives 1% (n = 650,000). activation, % at 11.2 µM. AID 1508602. PathHunter beta-arrestin GPR151 cells, luminescence; in the data active = activation above about 4.9%;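 also: 0% = median of compound wells and 100% = cells with positive control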
Target sequence (Q8TDV0 whole entry, looked up): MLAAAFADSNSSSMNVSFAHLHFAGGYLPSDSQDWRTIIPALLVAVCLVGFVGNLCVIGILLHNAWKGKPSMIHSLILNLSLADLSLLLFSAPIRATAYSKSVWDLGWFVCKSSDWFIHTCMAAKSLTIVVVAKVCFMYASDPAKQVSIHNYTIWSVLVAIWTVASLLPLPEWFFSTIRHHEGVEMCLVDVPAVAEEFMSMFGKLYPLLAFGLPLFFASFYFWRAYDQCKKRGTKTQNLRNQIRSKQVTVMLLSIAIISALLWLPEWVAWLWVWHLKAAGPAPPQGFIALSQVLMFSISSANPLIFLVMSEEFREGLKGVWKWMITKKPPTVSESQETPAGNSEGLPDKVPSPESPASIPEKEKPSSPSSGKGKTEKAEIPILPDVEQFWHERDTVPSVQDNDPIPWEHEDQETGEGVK
TEAD-YAP inh: TEAD-YAP interaction inhibition | HEK-TIYL cells, TEAD-Gal4/YAP UAS-luciferase luminescence | inhibition, % at 9.12 µM | actives 1.4% (n = 640,000); in the data active = inhibition above about 32%;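 also: 0% = median of test compound wells and 100% = reference inhibitor wells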
The depositor's hits bear a star. Only some compounds are listed: those with a hit (about 3.5% of all), similar ones and a draw of the others.

COc1ccc(CNS(=O)(=O)c2ccc(Cl)c(OC)c2)cc1 was read as MITF inh -8, FBW7 act 0, GPR151 ag 0 and TEAD-YAP inh -1.
For O=C(O)c1cc(-c2ccc(/C=C3\Sc4ccccc4C3=O)o2)ccc1Cl the results were MITF inh 19, FBW7 act 0, GPR151 ag 0 and TEAD-YAP inh -2.
Screening COc1ccccc1-c1cnc2c(NC3CCC(O)CC3)nccn12 (stereo not drawn) returned MITF inh 14, FBW7 act 0, GPR151 ag 0 and TEAD-YAP inh 50*.
CC(=O)Nc1ccccc1NC(=O)COc1ccccc1 was read as MITF inh -1, FBW7 act 0, GPR151 ag -2 and TEAD-YAP inh 2.
For CN(c1ncccc1CNc1cc(Nc2ccc3c(c2)CC(=O)N3)ncc1C(F)(F)F)S(C)(=O)=O the results were MITF inh 2, FBW7 act 0, GPR151 ag 0 and TEAD-YAP inh 35*.
Nc1ccccc1C(=O)NCc1ccccc1Cl was read as MITF inh 5, FBW7 act 0, GPR151 ag 3 and TEAD-YAP inh 0.
`CCOc1cc(CN2CCN(Cc3ccc(F)cc3)CC2)ccc1OC` gave MITF inh 34, FBW7 act 0, GPR151 ag 4 and TEAD-YAP inh -5.
`COc1ccc(CCNC(=S)Nc2ccc(OC(F)F)cc2)cc1OC` gave MITF inh 11, FBW7 act 1, GPR151 ag 1 and TEAD-YAP inh 7.
Screening COc1ccc(C(=O)/C(=C/N2C=CC=CC2=C(C#N)C#N)c2ccco2)cc1 returned MITF inh 14, FBW7 act 0, GPR151 ag -3 and TEAD-YAP inh 48*.
CC1=C(C(=O)Nc2ccccc2)C(c2ccc([N+](=O)[O-])cc2)NC(=S)N1 (stereo not drawn) was read as MITF inh 17, FBW7 act 0, GPR151 ag -1 and TEAD-YAP inh 15.
`Cc1cc2ccccc2c(=O)n1CC(=O)NCCCN1CCC(C)CC1` gave MITF inh 8, FBW7 act 0, GPR151 ag -1 and TEAD-YAP inh -1.
Screening CC(C)CC(=O)NCC1Cc2c(F)ccc(-c3ccncc3)c2O1 (stereo not drawn) returned MITF inh 6, FBW7 act 0, GPR151 ag -1 and TEAD-YAP inh 1.
`COc1ccc(-c2nc3cc(C(C)C)ccc3o2)cc1N` gave MITF inh 10, FBW7 act 0, GPR151 ag -1 and TEAD-YAP inh 66*.
Screening COc1ccc(N2C(=O)CN(C(=O)c3cc(C(C)C)nn3C)CC23CCCC3)cc1 returned MITF inh -6, FBW7 act 0, GPR151 ag 1 and TEAD-YAP inh 5.
CCOC(=O)c1sc(NC(=O)c2cc([N+](=O)[O-])ccc2Cl)nc1-c1ccccc1 was read as MITF inh 6, FBW7 act 0, GPR151 ag -1 and TEAD-YAP inh 39*.
Screening Cc1ccc(NC(=O)C2(S(=O)(=O)c3ccc(Cl)cc3)CC2)cc1 returned MITF inh -7, FBW7 act 0, GPR151 ag 1 and TEAD-YAP inh 1.
For O=C(CSc1nnc2scc(-c3ccccc3)n12)N1CCCCCC1 the results were MITF inh 21, FBW7 act 1, GPR151 ag -2 and TEAD-YAP inh -3.
Screening CC1=C(C(=O)OCc2ccc3c(c2)OCO3)C(c2ccc(F)cc2)NC(=O)N1 (stereo not drawn) returned MITF inh 12, FBW7 act 0, GPR151 ag 1 and TEAD-YAP inh 61*.
Cc1sc2nc(C)n(C3CCN(C(=O)c4ccncc4)CC3)c(=O)c2c1C was read as MITF inh -14, FBW7 act 0, GPR151 ag 0 and TEAD-YAP inh 40*.
Screening CCOC(=O)C1(CC2CCCCO2)CCN(C(=O)Nc2cccc(SC)c2)CC1 (stereo not drawn) returned MITF inh -8, FBW7 act 0, GPR151 ag 1 and TEAD-YAP inh -2.
For c1ccc(Nc2nc(Nc3nccc4ccccc34)nc3c2ncn3-c2ccsc2)cc1 the results were MITF inh 3, FBW7 act 0, GPR151 ag -1 and TEAD-YAP inh -10.
For Cc1cc(C(=O)COc2ncnc3sccc23)c(C)n1Cc1cccs1 the results were MITF inh -19, FBW7 act 0, GPR151 ag -1 and TEAD-YAP inh 33*.
CCN(CC)C(=O)c1ccc2nc(NC(=O)c3cccs3)sc2c1 was read as MITF inh -6, FBW7 act 0, GPR151 ag -10 and TEAD-YAP inh 88*.
Screening COC(=O)c1ccccc1OC(=O)c1ccc2c(c1)C1C=CCC1C(C(=O)O)N2 (stereo not drawn) returned MITF inh 68*, FBW7 act 0, GPR151 ag 0 and TEAD-YAP inh 7.
Screening COc1ccc(/C=N/NC(=O)c2n[nH]c3c2CCCC3)cc1OC returned MITF inh -3, FBW7 act 0, GPR151 ag 2 and TEAD-YAP inh 26.
`Cn1c(-c2ccccc2)cnc1NC(=O)c1ccc(F)cc1` gave MITF inh -1, FBW7 act 0, GPR151 ag -1 and TEAD-YAP inh 49*.
`CCCCOc1ccc(C(=O)Nc2cc(C)ccn2)cc1` gave MITF inh 8, FBW7 act 0, GPR151 ag -7 and TEAD-YAP inh 52*.
`COc1ccc2nc(C)cc(Nc3ccc(O)cc3)c2c1` gave MITF inh 2, FBW7 act 0, GPR151 ag -1 and TEAD-YAP inh 34*.
COc1ccc(CCNC(=O)C(=O)Nc2ccc(F)cc2F)cc1 was read as MITF inh -2, FBW7 act 0, GPR151 ag 1 and TEAD-YAP inh -14.
Cc1ccc(C(=O)O/N=C(\N)c2ccccn2)c(C)c1 was read as MITF inh -4, FBW7 act 0, GPR151 ag -10 and TEAD-YAP inh 90*.
O=C(NC1CC1)c1ccc(-c2cnc3c(NC4CCC(O)CC4)nccn23)cc1 (stereo not drawn) was read as MITF inh -8, FBW7 act 0, GPR151 ag -1 and TEAD-YAP inh 51*.
Screening O=c1cc(O)c2sc3nc(-c4ccncc4)ccc3c2[nH]1 returned MITF inh -11, FBW7 act 0, GPR151 ag -1 and TEAD-YAP inh -2.
Screening Cc1ccc(OC(C)C(=O)NNC(=S)NCC2CCCO2)c([N+](=O)[O-])c1 (stereo not drawn) returned MITF inh 5, FBW7 act 0, GPR151 ag 1 and TEAD-YAP inh 5.
Screening COc1cc(O)c(C)c(O)c1 returned MITF inh 14, FBW7 act 0, GPR151 ag -2 and TEAD-YAP inh -4.
For COc1cc(C(=O)N2CCN(c3cccc(C)c3C)CC2)c([N+](=O)[O-])cc1OC the results were MITF inh 14, FBW7 act 0, GPR151 ag 0 and TEAD-YAP inh 6.
COc1ccc(/C=C2\Oc3cc(OC(=O)c4cccnc4)ccc3C2=O)cc1 was read as MITF inh 21, FBW7 act 0, GPR151 ag 0 and TEAD-YAP inh 41*.
